Results filed as inconclusive are left out. Values without a mark were called inactive. The source made the active and inactive calls. Calls follow the shape of the dose curve; as a rule, active = well fitted cell-killing curve with a large enough effect in the repeat runs; inconclusive = weak or mixed curves, or effect the other way; inactive = flat fitted curve, though single readings scatter.
experiment: cAMP Responsive Elements (CRE) small molecule agonists, cell-based qHTS assay: qHTS cell viability counter screen (AID 2060914); conditions: CRE-bla HEK293T viability, CellTiter-Glo luminescence, 5 h; series mostly up to 92.4 µM; activity change, negative = cytotoxicity: at the top concentration; also: nearly all actives have a fitted effect of over 50% in size
Method in brief: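 Luminescence read-out (CellTiter-Glo, 30 min RT) of ATP-based viability in CRE-bla HEK 293T cells, run in the same wells as the β-lactamase reporter assay after 3 h compound treatment at 37 °C.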
% is scaled to controls: 0 for no effect and ±100 for the full control effect; potency is read from the fitted curve at half-maximal effect.

Compared with C=C[Si](OC)(OC)OC, C=COCCOCCOCCOC=C is lower in “activity change, negative = cytotoxicity” value: 0.79% for the first, -3.34% for the second.

First: O=C(CCCCCCCCc1cccnc1)N1CCC(C=C(c2ccccc2)c2ccccc2)CC1
Second: O=C(Nc1ccc2c(c1)Cc1ccccc1-2)C(F)(F)F
The “activity change, negative = cytotoxicity” value of the first is higher: -0.678% for the first, -24.1% for the second.

Compared with COc1ccccc1N=Nc1c(S(=O)(=O)O)cc2cc(S(=O)(=O)O)cc(NC(C)=O)c2c1O, COc1ccc(N=Nc2cc(C)c(N=Nc3ccc(S(=O)(=O)O)cc3)cc2OC)cc1 is lower in “activity change, negative = cytotoxicity” value: -1.84% for the first, -2.39% for the second.

Compared with C1=C\CC/C=C\CC/C=C\CC/1, C1=C\CC/C=C\CC/1 is higher in “activity change, negative = cytotoxicity” value: 12.6% for the first, 15.7% for the second.

Going from CCc1cccc(O)c1 to Cc1c(N)cccc1[N+](=O)[O-], the “activity change, negative = cytotoxicity” value falls from 3.22% to -11.4%.

Compared with C1COCCO1, CCCC[O][Al]([O]CCCC)[O]CCCC is higher in “activity change, negative = cytotoxicity” value: -10.9% for the first, 3.14% for the second.

First: N#CCCOCCOCCC#N
Second: Cc1ncsc1CCO
The “activity change, negative = cytotoxicity” value of the first is lower: -18.3% for the first, -7.98% for the second.

First: Nc1cc(N)cc(C(=O)O)c1
Second: CC(C)=CC(=O)O
The “activity change, negative = cytotoxicity” value of the first is lower: -7.02% for the first, 6.84% for the second.

Compared with CCNc1nc(NC(C)(C)C)nc(OC)n1, On1ccccc1=S is lower in “activity change, negative = cytotoxicity” value: -2.2% for the first, -8.84% for the second.

First: CCCCN(CCCC)C(C(N)=O)c1ccc(OC)cc1 (stereo not given)
Second: CCOC(=O)c1ccc(C#Cc2ccc3c(c2)C(C)(C)CCS3)nc1
The “activity change, negative = cytotoxicity” value of the first is lower: -12.9% [at 42.5 µM] for the first, -7.05% [at 42.5 µM] for the second.

First: O=C1[C@@H]2[C@H]3CC[C@H](C3)[C@@H]2C(=O)N1CCCCN1CCN(c2ncccn2)CC1
Second: Cc1ccc(NC(=O)c2ccc(CN3CCN(C)CC3)cc2)cc1Nc1nccc(-c2cccnc2)n1
The “activity change, negative = cytotoxicity” value of the first is higher: 8.31% [at 42.5 µM] for the first, 3.72% [at 42.5 µM] for the second.

Compared with COC(=O)[C@H]1[C@H]2C[C@@H]3c4[nH]c5cc(OC)ccc5c4CCN3C[C@H]2C[C@@H](OC(=O)/C=C/c2ccc(O)c(OC)c2)[C@@H]1OC, COc1ccc2c(c1)c(CC(=O)OCC(=O)O)c(C)n2C(=O)c1ccc(Cl)cc1 is lower in “activity change, negative = cytotoxicity” value: 2.09% [at 42.5 µM] for the first, 1.78% [at 42.5 µM] for the second.

Going from CN1CCC(Nc2ncc3ncnc(Nc4ccc(F)c(Cl)c4)c3n2)CC1 to COc1cc(Nc2c(C#N)cnc3cc(OCCCN4CCN(C)CC4)c(OC)cc23)c(Cl)cc1Cl, the “activity change, negative = cytotoxicity” value falls from -4.94% [at 42.5 µM] to -8.1% [at 42.5 µM].

Going from c1ccc2c(c1)-c1ccc3ccc4cccc5cc-2c1c3c45 to CCCCc1nc(Cl)c(CO)n1Cc1ccc(-c2ccccc2-c2nn[nH]n2)cc1, the “activity change, negative = cytotoxicity” value falls from 1.42% [at 42.5 µM] to 0.412% [at 42.5 µM].

Going from O=C(c1ccccc1)c1ccc2n1CCC2C(=O)O (stereo not given) to C[N+]1(CC2COC(c3ccccc3)(C3CCCCC3)O2)CCCCC1 (stereo not given), the “activity change, negative = cytotoxicity” value falls from -6.38% [at 42.5 µM] to -13.8% [at 42.5 µM].

For N#C/C(=C1/SC[C@@H](c2ccc(Cl)cc2Cl)S1)n1ccnc1, the “activity change, negative = cytotoxicity” value was -10.2% [at 42.5 µM].

In the case of CC(=O)OCc1ccco1, the Potency is reported as “inactive”.
For OC[C@H]1O[C@@](CO)(O[C@H]2O[C@H](CO)[C@@H](O)[C@H](O)[C@H]2O)[C@@H](O)[C@@H]1O, the Potency was “inactive”.
For CCCCCCCCCCCCCC[N+](C)(C)C, the Potency was 52.7 µM (active).
In the case of CN1[C@@H]2CC[C@H]1CC(OC(=O)C(CO)c1ccccc1)C2 (stereo not given in full), the Potency is reported as “inactive”.
For O=C(O)c1ccc2c(c1)C(=O)OC2=O, the Potency was “inactive”.
In the case of CCCCCCC(C)(C)S, the Potency is reported as “inactive”.
For CCOC(=O)C(C)Oc1ccc(Oc2cnc3cc(Cl)ccc3n2)cc1 (stereo not given), the Potency was “inactive”.
With NC(=O)OCC(COC(N)=O)c1ccccc1 the Potency was “inactive”.
For Nc1ccc(C(=O)O)cc1, the Potency was “inactive”.

Source: PubChem BioAssay (Tox21)
